{"source": "PubChem BioAssay", "key": {"[1]": {"assay": "viability loss in pontine glioma line – cell-based, SU-DIPG-XVII, MIPE5.0, CellTiter-Glo, qHTS, dose response (AID 1347060; cut-off not given, nearly all actives have AC50 up to about 26 µM)", "conditions": "CellTiter-Glo ATP luminescence"}, "[2]": {"assay": "viability loss in pontine glioma line – cell-based, SU-DIPG-XIII, MIPE5.0, CellTiter-Glo, qHTS, dose response (AID 1347064; cut-off not given, nearly all actives have AC50 up to about 23 µM)", "conditions": "CellTiter-Glo ATP luminescence"}, "[3]": {"assay": "viability loss in pontine glioma line – cell-based, SU-DIPG-XXV, MIPE5.0, CellTiter-Glo, qHTS, dose response (AID 1347065; cut-off not given, nearly all actives have AC50 up to about 26 µM;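 further: cells exposed to compound for 48 hours before ATP readout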)", "conditions": "CellTiter-Glo ATP luminescence"}, "[4]": {"assay": "JHH-DIPG-1 glioma cell viability, MIPE5.0 library, CellTiter-Glo luminescence, qHTS (AID 1347067; cut-off not given, nearly all actives have AC50 up to about 26 µM;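 further: cells exposed to compound for 48 hours before readout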)", "conditions": "JHH-DIPG-1 glioma viability, CellTiter-Glo ATP luminescence"}, "[5]": {"assay": "growth inhibition of DIPG cells – cell-based, MIPE5.0 library, qHTS (AID 1347068; cut-off not given, nearly all actives have IC50 up to about 30 µM)", "conditions": "SU-DIPG-XXV viability"}, "[6]": {"assay": "growth inhibition, single agent or in combination, cell-based, chromothripsis tumors, cisplatin or BGB combos (AID 1671449);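 further: cells exposed for 96 hours; 0% = vehicle DMSO and 100% = killing by high DMSO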", "conditions": "LFS_MB_P medulloblastoma cells"}, "[7]": {"assay": "growth inhibition, single agent and combos, cell-based, chromothripsis tumors, cisplatin or BGB combos (AID 1671450);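 further: cells exposed to compound for four days; 0% = vehicle DMSO and 100% = cell killing by high DMSO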", "conditions": "HDN33 neuroblastoma cells, stronger effect = higher value"}, "[8]": {"assay": "growth inhibition, single agents and combos, ICB984, cell-based, cisplatin or BGB combos, synergistic combos for chromothripsis tumors (AID 1671451; call rule not given here;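 further: cells exposed for 96 hours before readout; 0% = vehicle DMSO and 100% = killing by high DMSO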)", "conditions": "ICB984 medulloblastoma cells, drug combinations, stronger effect = higher value"}, "[9]": {"assay": "growth inhibition, single agents and combos, LFS_MB_1R, cell-based, cisplatin or BGB combos, synergistic combos for chromothripsis tumors (AID 1671452);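 further: cells exposed for 96 hours before readout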", "conditions": "LFS_MB_1R medulloblastoma cells, stronger effect = higher value"}, "[10]": {"assay": "growth inhibition, single agents and combos, HTB85, cell-based, BGB or cisplatin IC20 combos, synergistic combos for chromothripsis tumors (AID 1671453);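 further: cells exposed for 96 hours before readout; 0% = vehicle DMSO and 100% = high DMSO killing control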", "conditions": "HTB85 osteosarcoma cells, drug combinations, stronger effect = higher value"}, "[11]": {"assay": "growth inhibition, single agents and combos, CRL2098, cell-based, BGB or cisplatin IC20 combos, synergistic combos for chromothripsis tumors (AID 1671454);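 further: cells exposed for 96 h before readout; 0% = vehicle DMSO and 100% = killing by high DMSO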", "conditions": "CRL2098 osteosarcoma cells, drug combinations, stronger effect = higher value"}, "[12]": {"assay": "growth inhibition, single agents and combos, HD-MB03, cell-based, BGB or cisplatin IC20 combos, synergistic combos for chromothripsis tumors (AID 1671455; in the data active means inhibition above about 83%;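 further: 0% = vehicle DMSO and 100% = high DMSO as cytotoxic control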)", "conditions": "HD-MB03 medulloblastoma cells, stronger effect = higher value"}, "[13]": {"assay": "growth inhibition, single agents and combos, UWB1.289, cell-based, BGB or cisplatin combos, synergistic combos for chromothripsis tumors (AID 1671456);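 further: cells exposed to compound for four days; 0% = vehicle DMSO and 100% = killing by high DMSO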", "conditions": "UWB1.289 ovarian carcinoma cells, stronger effect = higher value"}, "[14]": {"assay": "growth inhibition, MDA-MB-436, cell-based, BGB or cisplatin combos, synergistic combos for chromothripsis tumors (AID 1671458; call rule not given here;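 further: cells exposed for 96 hours; 0% = vehicle DMSO and 100% = killing by high DMSO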)", "conditions": "MDA-MB-436 breast carcinoma growth inhibition, drug combinations, stronger effect = higher value"}, "[15]": {"assay": "BT084 cell growth, single and combined drugs, ICGC_MB145, cisplatin and BGB IC40 combos (AID 1671461);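 further: cells exposed to drugs for 96 hours; 0% = vehicle DMSO and 100% = high DMSO full killing control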", "conditions": "BT084 medulloblastoma cells, drug combinations, stronger effect = higher value"}, "[16]": {"assay": "RCMB18 cell growth, single agent and combined, cisplatin and BGB IC40 combos (AID 1671462);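 further: cells exposed to compound for four days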", "conditions": "RCMB18 medulloblastoma cells, stronger effect = higher value"}, "[17]": {"assay": "CRL1545 cell growth, single agent and combined, cisplatin and BGB IC20 combos (AID 1671464);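 further: cells exposed to compound for 96 hours before readout; 0% = vehicle DMSO and 100% = high DMSO killing control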", "conditions": "CRL1545 osteosarcoma cells, stronger effect = higher value"}, "[18]": {"conditions": "measured here: combination with BGB IC40, at 0.05 µM"}, "[19]": {"conditions": "measured here: with BGB IC20 combination, at 0.5 µM"}, "[20]": {"conditions": "measured here: with cisplatin IC20 combination, at 0.5 µM"}, "[21]": {"conditions": "measured here: combination with cisplatin, at 0.5 µM"}}, "note": "Inconclusive results are not listed. Activity calls are given as the source filed them. Unless noted, no stated cut-off is given here; in the data, active means inhibition above about 80%; inactive means the rest.", "data": [{"molecule": "C=C1[C@H](CO)[C@@H](O)C[C@@H]1n1cnc2c(=O)[nH]c(N)nc21", "values": [{"measurement": "outcome", "setting": "[1]", "value": "inactive"}, {"measurement": "outcome", "setting": "[2]", "value": "inactive"}, {"measurement": "outcome", "setting": "[3]", "value": "inactive"}, {"measurement": "outcome", "setting": "[4]", "value": "inactive"}, {"measurement": "outcome", "setting": "[5]", "value": "inactive"}, {"measurement": "inhibition", "setting": "[6]; at 0.5 µM, stronger effect = higher value", "value": "-21.8% (inactive)"}, {"measurement": "inhibition", "setting": "[6]; measured here: combination with BGB IC20, at 0.005 µM", "value": 5.29, "unit": "%"}, {"measurement": "inhibition", "setting": "[6]; measured here: combination with BGB IC40, at 0.005 µM", "value": 73.1, "unit": "%"}, {"measurement": "inhibition", "setting": "[6]; [18]", "value": 2.38, "unit": "%"}, {"measurement": "inhibition", "setting": "[6]; measured here: combination with cisplatin, at 0.5 µM, stronger effect = higher value", "value": -17.3, "unit": "%"}, {"measurement": "inhibition", "setting": "[6]; measured here: combination with cisplatin, at 5 µM, stronger effect = higher value", "value": -13.1, "unit": "%"}, {"measurement": "inhibition", "setting": "[7]; BGB combo, at 5 µM", "value": -36.2, "unit": "%"}, {"measurement": "inhibition", "setting": "[7]; at 0.5 µM", "value": "-7.93% (inactive)"}, {"measurement": "inhibition", "setting": "[7]; cisplatin combo, at 5 µM", "value": -16.1, "unit": "%"}, {"measurement": "inhibition", "setting": "[7]; [19]", "value": -13.1, "unit": "%"}, {"measurement": "inhibition", "setting": "[7]; [20]", "value": -0.869, "unit": "%"}, {"measurement": "inhibition", "setting": "[7]; single agent, at 5 µM", "value": -23.6, "unit": "%"}, {"measurement": "inhibition", "setting": "[8]; BGB IC20 combo, at 0.005 µM", "value": -16, "unit": "%"}, {"measurement": "inhibition", "setting": "[8]; BGB IC40 combo, at 0.005 µM", "value": -1.32, "unit": "%"}, {"measurement": "inhibition", "setting": "[8]; BGB IC40 combo, at 0.05 µM", "value": -29.5, "unit": "%"}, {"measurement": "inhibition", "setting": "[8]; at 0.5 µM", "value": "-11.2% (inactive)"}, {"measurement": "inhibition", "setting": "[8]; cisplatin combo, at 0.05 µM", "value": -36.2, "unit": "%"}, {"measurement": "inhibition", "setting": "[8]; cisplatin combo, at 0.5 µM", "value": -7.79, "unit": "%"}, {"measurement": "inhibition", "setting": "[8]; cisplatin combo, at 5 µM", "value": -2.87, "unit": "%"}, {"measurement": "inhibition", "setting": "[8]; measured here: 5 uM single agent, at 5 µM", "value": -12.5, "unit": "%"}, {"measurement": "inhibition", "setting": "[9]; at 0.5 µM", "value": "-2.98% (inactive)"}, {"measurement": "inhibition", "setting": "[9]; [18]", "value": -6.72, "unit": "%"}, {"measurement": "inhibition", "setting": "[9]; [21]", "value": -9.39, "unit": "%"}, {"measurement": "inhibition", "setting": "[9]; measured here: combination with cisplatin, at 5 µM", "value": 13.9, "unit": "%"}, {"measurement": "inhibition", "setting": "[10]; at 0.5 µM", "value": "-14.3% (inactive)"}, {"measurement": "inhibition", "setting": "[10]; measured here: with BGB IC20, at 0.5 µM", "value": -14.3, "unit": "%"}, {"measurement": "inhibition", "setting": "[10]; measured here: with BGB IC20, at 5 µM", "value": -13, "unit": "%"}, {"measurement": "inhibition", "setting": "[10]; measured here: with cisplatin IC20, at 0.5 µM", "value": -20.6, "unit": "%"}, {"measurement": "inhibition", "setting": "[10]; measured here: with cisplatin IC20, at 5 µM", "value": -13.2, "unit": "%"}, {"measurement": "inhibition", "setting": "[10]; single agent, at 5 µM", "value": -13, "unit": "%"}, {"measurement": "inhibition", "setting": "[11]; at 0.5 µM", "value": "-23% (inactive)"}, {"measurement": "inhibition", "setting": "[11]; measured here: combination with BGB at IC20, at 0.5 µM", "value": -65.5, "unit": "%"}, {"measurement": "inhibition", "setting": "[11]; measured here: combination with cisplatin at IC20, at 0.5 µM", "value": -29.3, "unit": "%"}, {"measurement": "inhibition", "setting": "[12]; at 0.5 µM", "value": "0.83% (inactive)"}, {"measurement": "inhibition", "setting": "[12]; measured here: combo with BGB at IC20, at 0.5 µM", "value": -0.76, "unit": "%"}, {"measurement": "inhibition", "setting": "[12]; measured here: combo with cisplatin at IC20, at 0.5 µM", "value": -1.27, "unit": "%"}, {"measurement": "inhibition", "setting": "[13]; at 0.5 µM", "value": "-8.13% (inactive)"}, {"measurement": "inhibition", "setting": "[13]; measured here: inhibition with BGB combination, at 0.05 µM", "value": 1.38, "unit": "%"}, {"measurement": "inhibition", "setting": "[13]; measured here: inhibition with cisplatin combination, at 0.05 µM", "value": -3.75, "unit": "%"}, {"measurement": "inhibition", "setting": "[14]; at 0.5 µM", "value": "-0.47% (inactive)"}, {"measurement": "inhibition", "setting": "[14]; measured here: BGB combination, at 0.5 µM", "value": -0.92, "unit": "%"}, {"measurement": "inhibition", "setting": "[14]; measured here: BGB combination, at 5 µM", "value": -0.668, "unit": "%"}, {"measurement": "inhibition", "setting": "[14]; measured here: cisplatin combination, at 0.5 µM", "value": 0.06, "unit": "%"}, {"measurement": "inhibition", "setting": "[14]; measured here: cisplatin combination, at 5 µM", "value": -10.2, "unit": "%"}, {"measurement": "inhibition", "setting": "[15]; at 0.5 µM", "value": "4.2% (inactive)"}, {"measurement": "inhibition", "setting": "[15]; cisplatin combination, at 0.5 µM", "value": 2.02, "unit": "%"}, {"measurement": "inhibition", "setting": "[15]; cisplatin combination, at 5 µM", "value": -20, "unit": "%"}, {"measurement": "inhibition", "setting": "[15]; measured here: BGB IC40 combination 0.05 uM, at 0.05 µM", "value": -15.2, "unit": "%"}, {"measurement": "inhibition", "setting": "[15]; single agent, at 5 µM", "value": 6.8, "unit": "%"}, {"measurement": "inhibition", "setting": "[16]; at 0.5 µM", "value": "-7.97% (inactive)"}, {"measurement": "inhibition", "setting": "[16]; cisplatin combo, at 5 µM", "value": 3.9, "unit": "%"}, {"measurement": "inhibition", "setting": "[16]; measured here: BGB IC40 combination, at 0.05 µM", "value": -6.21, "unit": "%"}, {"measurement": "inhibition", "setting": "[16]; [21]", "value": -17.4, "unit": "%"}, {"measurement": "inhibition", "setting": "[16]; single agent, at 5 µM", "value": -2.06, "unit": "%"}, {"measurement": "inhibition", "setting": "[17]; at 0.5 µM", "value": "-6.46% (inactive)"}, {"measurement": "inhibition", "setting": "[17]; [19]", "value": -39.9, "unit": "%"}, {"measurement": "inhibition", "setting": "[17]; [20]", "value": 8.8, "unit": "%"}, {"measurement": "inhibition", "setting": "[17]; single agent, at 0.05 µM", "value": 4.9, "unit": "%"}, {"measurement": "inhibition", "setting": "[17]; single agent, at 5 µM", "value": -41.7, "unit": "%"}]}]}
